According to PubChem BioAssay (NCI):
About 79,000 compounds went through this panel and 15% of them were active in at least one assay; those are over-represented in the sample as a whole. Calls of active or inactive are those of the source. Rule as the data show it: active = growth inhibition above about 70%; inactive = the rest.

Columns and labels:
[1] = NCI Yeast Anticancer Drug Screen. Data for the rad52 strain (AID 147);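 also: 0% = growth of vehicle-treated control cultures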; conditions: S. cerevisiae rad52 mutant growth inhibition, hits give high values
Method in brief: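 Genetically altered yeast (DNA damage repair defect) treated with compound; inhibition calculated relative to vehicle.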

[2] = NCI Yeast Anticancer Drug Screen. Data for the wt1 strain (AID 149);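 also: 0% = growth of vehicle-treated wt1 cultures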; conditions: S. cerevisiae wt1 strain (SPY 50644) growth inhibition, hits give high values
Method in brief: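 Compounds are added to wt1 yeast cultures. Growth is then measured. Inhibition is expressed relative to vehicle-treated controls.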

[3] = NCI Yeast Anticancer Drug Screen. Data for the rad50EPP+ strain (AID 151);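 also: 0% = growth of vehicle-treated control cultures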; conditions: S. cerevisiae rad50 mutant strain, hits give high values
Method in brief: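 Strain rad50EPP+; compound exposure; % growth inhibition vs vehicle.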

[4] = NCI Yeast Anticancer Drug Screen. Data for the mgt1 strain (AID 153); conditions: S. cerevisiae mgt1 mutant growth inhibition, hits give high values
Method in brief: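 Read-out: yeast growth inhibition vs vehicle control. Strain mgt1, drawn from a panel altered in DNA damage repair or cell cycle control.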

[5] = NCI Yeast Anticancer Drug Screen. Data for the rad50 strain (AID 155);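 also: 0% = growth of vehicle-only cultures of the same strain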; conditions: S. cerevisiae rad50 strain growth inhibition, hits give high values
Method in brief: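 Inhibition values express reduced yeast growth in compound-treated cultures relative to vehicle-treated controls.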

[6] = NCI Yeast Anticancer Drug Screen. Data for the mec2-1 strain (AID 157); conditions: S. cerevisiae mec2-1 strain, hits give high values
Method in brief: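 Cells of the genetically defined mec2-1 yeast strain are incubated with test compound. Inhibition of growth is calculated against vehicle-treated controls.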

[7] = NCI Yeast Anticancer Drug Screen. Data for the rad14 strain (AID 159);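 also: 0% = growth of vehicle-treated control cultures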; conditions: S. cerevisiae rad14 strain growth inhibition, hits give high values
Method in brief: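 A mutant yeast strain defective in DNA damage repair is treated with compound; inhibition of its growth is scored against untreated, vehicle-exposed cultures.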

[8] = NCI Yeast Anticancer Drug Screen. Data for the sgs1 mgt1 strain (AID 161);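 also: 0% = growth of cultures given vehicle only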; conditions: S. cerevisiae sgs1 mgt1 strain, hits give high values
Method in brief: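 Test agents were incubated with a DNA-repair-mutant yeast strain. Growth was then read and compared against vehicle-treated controls.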

[9] = NCI Yeast Anticancer Drug Screen. Data for the CLN2oe strain (AID 163);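 also: 0% = growth of vehicle-only control cultures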; conditions: S. cerevisiae CLN2oe strain, hits give high values
Method in brief: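 Strain altered in cell-cycle control, incubated with compound; growth compared to solvent-treated controls.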

[10] = NCI Yeast Anticancer Drug Screen. Data for the cln2 rad14 strain (AID 165);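 also: 0% = growth equal to vehicle treated cultures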; conditions: S. cerevisiae cln2 rad14 strain, hits give high values
Method in brief: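 The screen exposed genetically defined yeast (cln2 rad14) to test compounds and scored growth inhibition relative to vehicle-treated controls.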

[11] = NCI Yeast Anticancer Drug Screen. Data for the bub3 strain (AID 167); conditions: S. cerevisiae bub3 mutant strain, hits give high values
Method in brief: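 Steps: expose the mutant yeast strain to compound; grow alongside vehicle-treated cultures; measure growth; express inhibition against the vehicle cultures.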

[12] = NCI Yeast Anticancer Drug Screen. Data for the mlh1 strain (AID 171);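 also: 0% = growth of vehicle-treated control cultures of the same strain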; conditions: S. cerevisiae mlh1 strain growth inhibition, hits give high values
Method in brief: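 Yeast screen: mutant strain plus compound, growth scored against vehicle control wells.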

[13] = NCI Yeast Anticancer Drug Screen. Data for the sgs1 strain (AID 173);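 also: 0% = growth of vehicle-only control cultures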; conditions: S. cerevisiae sgs1 mutant, hits give high values
Method in brief: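 Inhibition of yeast growth served as the measure. The mutant strain was treated with each compound, and growth was normalised to cultures receiving vehicle alone.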

[14] = NCI Yeast Anticancer Drug Screen. Data for the mlh1 rad18 strain (AID 175); conditions: S. cerevisiae mlh1 rad18 strain growth inhibition, hits give high values
Method in brief: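 Compound-treated yeast growth, normalised to vehicle controls. Strain bears defined DNA repair mutations.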

[15] = NCI Yeast Anticancer Drug Screen. Data for the rad18 strain (AID 177); conditions: S. cerevisiae rad18 mutant growth inhibition, hits give high values
Method in brief: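 Inhibition values reflect reduced yeast growth compared with vehicle-treated controls, using a strain engineered with a DNA damage repair defect.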

[16] = at 5.0 µM (retest, dose inferred, filed as 0.5)
[17] = at 50.0 µM (retest, dose inferred, filed as 5.0)

Measured: growth inhibition

C[C@@]12CCC(=O)C=C1CC[C@H]1C2=CC[C@]2(C)C1CC[C@@]2(C)O (stereo partly drawn)
active: [1]; at 100.0 µM 91% | [2]; at 100.0 µM 91% | [4]; at 33.0 µM 86% | [4]; at 100.0 µM 96% | [5]; at 50.0 µM 74.2% | [5]; at 100.0 µM 85% | [6]; at 33.0 µM 85% | [6]; [17] 82% | [6]; at 100.0 µM 96% | [7]; at 33.0 µM 70% | [7]; at 100.0 µM 92% | [8]; [17] 78% | [8]; at 50.0 µM 77.5% | [9]; at 33.0 µM 75% | [9]; at 100.0 µM 93% | [11]; at 33.0 µM 80% | [11]; at 50.0 µM 75.5% | [11]; at 100.0 µM 96% | [12]; at 100.0 µM 90% | [13]; at 33.0 µM 72% | [13]; at 100.0 µM 91% | [15]; at 33.0 µM 76% | [15]; at 100.0 µM 92%
inactive: [1]; at 1.2 µM -12% | [1]; at 3.7 µM -3% | [1]; at 11.0 µM -4% | [1]; at 33.0 µM 69% | [2]; at 1.2 µM -13% | [2]; at 3.7 µM -26% | [2]; at 11.0 µM -23% | [2]; at 33.0 µM 54% | [3]; at 1.2 µM -1% | [3]; at 3.7 µM -6% | [3]; at 11.0 µM -8% | [3]; at 33.0 µM -12% | [3]; at 100.0 µM 1% | [4]; at 1.2 µM 12% | [4]; at 3.7 µM 19% | [4]; at 11.0 µM 38% | [5]; at 1.2 µM 1% | [5]; at 3.7 µM 7% | [5]; [16] 27% | [5]; at 11.0 µM 5% | [5]; at 33.0 µM 63% | [5]; [17] 60% | [6]; at 1.2 µM 8% | [6]; at 3.7 µM 10% | [6]; [16] 44% | [6]; at 11.0 µM 15% | [6]; at 50.0 µM 66.5% | [7]; at 1.2 µM -22% | [7]; at 3.7 µM -25% | [7]; at 11.0 µM -10% | [8]; [16] -27% | [9]; at 1.2 µM 32% | [9]; at 3.7 µM -2% | [9]; at 11.0 µM 0% | [10]; [16] 46% | [10]; [17] 30% | [10]; at 50.0 µM 56.9% | [11]; at 1.2 µM -1% | [11]; at 3.7 µM 19% | [11]; [16] -28% | [11]; at 11.0 µM 28% | [11]; [17] 54% | [12]; at 1.2 µM -27% | [12]; at 3.7 µM -11% | [12]; at 11.0 µM 4% | [12]; at 33.0 µM 63% | [13]; at 1.2 µM 1% | [13]; at 3.7 µM -6% | [13]; at 11.0 µM 14% | [14]; [16] 25% | [14]; [17] 58% | [14]; at 50.0 µM 50.5% | [15]; at 1.2 µM -2% | [15]; at 3.7 µM 0% | [15]; at 11.0 µM 10%
